About 79,000 compounds went through this panel and 15% of them were active in at least one assay; those are over-represented in the sample as a whole. The source made the active and inactive calls. Cut-off read from the data, not from the text of the source: active = growth inhibition above about 70%; inactive = the rest.
Assays:
[1] = NCI Yeast Anticancer Drug Screen. Data for the mlh1 strain (AID 171);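 note: 0% = growth of vehicle-treated control cultures of the same strain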; conditions: S. cerevisiae mlh1 strain growth inhibition, stronger effect = higher value
Outline: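 Vehicle-normalised growth inhibition of a repair- or checkpoint-altered yeast strain following compound treatment.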

[2] = NCI Yeast Anticancer Drug Screen. Data for the sgs1 strain (AID 173);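 note: 0% = growth of vehicle-only control cultures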; conditions: S. cerevisiae sgs1 mutant, stronger effect = higher value
Outline: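 Screen format: yeast with repair or checkpoint alterations, compound exposure, growth read relative to vehicle.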

[3] = NCI Yeast Anticancer Drug Screen. Data for the mlh1 rad18 strain (AID 175); conditions: S. cerevisiae mlh1 rad18 strain growth inhibition, stronger effect = higher value
Outline: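 Vehicle-treated cultures served as the reference for growth inhibition in a yeast strain carrying DNA damage repair alterations exposed to each compound.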

[4] = NCI Yeast Anticancer Drug Screen. Data for the rad18 strain (AID 177); conditions: S. cerevisiae rad18 mutant growth inhibition, stronger effect = higher value
Outline: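 Test articles were incubated with altered yeast defective in DNA damage repair. Results are given as inhibition of growth versus vehicle.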

[5] = NCI Yeast Anticancer Drug Screen. Data for the rad52 strain (AID 147);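 note: 0% = growth of vehicle-treated control cultures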; conditions: S. cerevisiae rad52 mutant growth inhibition, stronger effect = higher value
Outline: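 Vehicle-treated cultures served as the reference for growth inhibition of compound-exposed yeast bearing a DNA repair mutation.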

[6] = NCI Yeast Anticancer Drug Screen. Data for the wt1 strain (AID 149);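 note: 0% = growth of vehicle-treated wt1 cultures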; conditions: S. cerevisiae wt1 strain (SPY 50644) growth inhibition, stronger effect = higher value
Outline: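 Readout: yeast growth inhibition, normalised to vehicle controls, in the wt1 strain exposed to test compounds.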

[7] = NCI Yeast Anticancer Drug Screen. Data for the rad50EPP+ strain (AID 151);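 note: 0% = growth of vehicle-treated control cultures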; conditions: S. cerevisiae rad50 mutant strain, stronger effect = higher value
Outline: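 In this screen, rad50EPP+ yeast were exposed to compounds. Growth inhibition was scored against vehicle-treated controls.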

[8] = NCI Yeast Anticancer Drug Screen. Data for the rad50 strain (AID 155);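 note: 0% = growth of vehicle-only cultures of the same strain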; conditions: S. cerevisiae rad50 strain growth inhibition, stronger effect = higher value
Outline: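 Compounds were tested on a yeast strain with an engineered DNA damage repair alteration; the reported value is growth inhibition normalised to vehicle treatment.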

[9] = NCI Yeast Anticancer Drug Screen. Data for the mec2-1 strain (AID 157); conditions: S. cerevisiae mec2-1 strain, stronger effect = higher value
Outline: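 Vehicle-treated cultures served as reference for growth inhibition of compound-exposed mec2-1 yeast.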

[10] = NCI Yeast Anticancer Drug Screen. Data for the rad14 strain (AID 159);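 note: 0% = growth of vehicle-treated control cultures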; conditions: S. cerevisiae rad14 strain growth inhibition, stronger effect = higher value
Outline: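 Compound-treated yeast with a defined DNA-repair lesion; growth inhibition normalised to vehicle-treated cultures.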

[11] = NCI Yeast Anticancer Drug Screen. Data for the sgs1 mgt1 strain (AID 161);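 note: 0% = growth of cultures given vehicle only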; conditions: S. cerevisiae sgs1 mgt1 strain, stronger effect = higher value
Outline: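 Inhibition of yeast growth, normalised to vehicle-treated controls, is reported for a strain bearing genetic alterations in DNA damage repair.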

[12] = NCI Yeast Anticancer Drug Screen. Data for the CLN2oe strain (AID 163);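 note: 0% = growth of vehicle-only control cultures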; conditions: S. cerevisiae CLN2oe strain, stronger effect = higher value
Outline: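 Inhibition relative to vehicle-treated yeast is reported. Cells: strain with genetic alteration in cell-cycle control, grown with compound.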

[13] = NCI Yeast Anticancer Drug Screen. Data for the cln2 rad14 strain (AID 165);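 note: 0% = growth equal to vehicle treated cultures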; conditions: S. cerevisiae cln2 rad14 strain, stronger effect = higher value
Outline: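 Each compound was tested on cln2 rad14 yeast. Inhibition of growth was calculated against vehicle-exposed controls.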

[14] = NCI Yeast Anticancer Drug Screen. Data for the bub3 strain (AID 167); conditions: S. cerevisiae bub3 mutant strain, stronger effect = higher value
Outline: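 Growth of a checkpoint-deficient yeast mutant is measured after compound exposure. Values represent inhibition relative to vehicle.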

[15] = NCI Yeast Anticancer Drug Screen. Data for the wt2 strain (AID 169);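 note: 0% = growth of vehicle-treated yeast cultures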; conditions: S. cerevisiae wt2 strain growth inhibition, stronger effect = higher value
Outline: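 Inhibition of yeast growth was determined after compound treatment, normalised to controls receiving only vehicle.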

[16] = at 5.0 µM (retest, dose inferred, filed as 0.5)
[17] = at 50.0 µM (retest, dose inferred, filed as 5.0)

Measured: growth inhibition

COc1ccc(N=Nc2ccc3oc(=O)c(C(=O)Nc4ccccc4)cc3c2)cc1
active: [1]; at 11.0 µM 92% | [1]; at 33.0 µM 96% | [1]; at 100.0 µM 91% | [2]; at 11.0 µM 93% | [2]; at 33.0 µM 97% | [2]; at 100.0 µM 96% | [3]; [17] 95% | [3]; at 50.0 µM 85.7% | [4]; at 11.0 µM 84% | [4]; at 33.0 µM 95% | [4]; at 100.0 µM 96%
inactive: [1]; at 1.2 µM 25% | [1]; at 3.7 µM 31% | [2]; at 1.2 µM -9% | [2]; at 3.7 µM 18% | [3]; [16] 39% | [4]; at 1.2 µM -7% | [4]; at 3.7 µM 5%

c1ccc(N2N=C3N(c4ccccc4)C2N3c2ccccc2)cc1
active: [5]; at 100.0 µM 93% | [6]; at 100.0 µM 93% | [8]; at 33.0 µM 70% | [8]; [17] 97% | [8]; at 50.0 µM 81% | [8]; at 100.0 µM 92% | [9]; [17] 98% | [9]; at 100.0 µM 93% | [10]; at 100.0 µM 92% | [11]; at 50.0 µM 81% | [12]; at 100.0 µM 92% | [13]; [17] 75% | [14]; at 33.0 µM 80% | [14]; [17] 81% | [14]; at 50.0 µM 82.5% | [14]; at 100.0 µM 92% | [15]; at 100.0 µM 94% | [1]; at 100.0 µM 93% | [2]; at 100.0 µM 93% | [3]; [17] 99% | [3]; at 50.0 µM 77.5% | [4]; at 100.0 µM 94%
inactive: [5]; at 1.2 µM -19% | [5]; at 3.7 µM -14% | [5]; at 11.0 µM 4% | [5]; at 33.0 µM 57% | [6]; at 1.2 µM -46% | [6]; at 3.7 µM -41% | [6]; at 11.0 µM -16% | [6]; at 33.0 µM 34% | [7]; at 1.2 µM -13% | [7]; at 3.7 µM -8% | [7]; at 11.0 µM -5% | [7]; at 33.0 µM 6% | [7]; at 100.0 µM 1% | [8]; at 1.2 µM 1% | [8]; at 3.7 µM 7% | [8]; [16] 43% | [8]; at 11.0 µM 26% | [9]; at 1.2 µM -19% | [9]; at 3.7 µM -22% | [9]; [16] 35% | [9]; at 11.0 µM 3% | [9]; at 33.0 µM 44% | [9]; at 50.0 µM 69.2% | [10]; at 1.2 µM -33% | [10]; at 3.7 µM -36% | [10]; at 11.0 µM -20% | [10]; at 33.0 µM 20% | [11]; [16] -16% | [11]; [17] 57% | [12]; at 1.2 µM -12% | [12]; at 3.7 µM -7% | [12]; at 11.0 µM -10% | [12]; at 33.0 µM 51% | [13]; [16] 28% | [13]; at 50.0 µM 59.5% | [14]; at 1.2 µM -6% | [14]; at 3.7 µM -1% | [14]; [16] 28% | [14]; at 11.0 µM 29% | [15]; at 1.2 µM -17% | [15]; at 3.7 µM -7% | [15]; at 11.0 µM 1% | [15]; at 33.0 µM 44% | [1]; at 1.2 µM -28% | [1]; at 3.7 µM -22% | [1]; at 11.0 µM -7% | [1]; at 33.0 µM 37% | [2]; at 1.2 µM 2% | [2]; at 3.7 µM -29% | [2]; at 11.0 µM 2% | [2]; at 33.0 µM 41% | [3]; [16] 38% | [4]; at 1.2 µM 12% | [4]; at 3.7 µM 10% | [4]; at 11.0 µM -3% | [4]; at 33.0 µM 60%

CC(=O)N1C(=O)/C(=C\C(=O)c2ccc([N+](=O)[O-])cc2)c2ccccc21
active: [5]; at 33.0 µM 92% | [5]; at 100.0 µM 97% | [6]; at 33.0 µM 77% | [6]; at 100.0 µM 97% | [7]; at 33.0 µM 89% | [7]; at 100.0 µM 95% | [8]; at 33.0 µM 93% | [8]; [17] 98% | [8]; at 50.0 µM 85.5% | [8]; at 100.0 µM 95% | [9]; at 33.0 µM 91% | [9]; [17] 98% | [9]; at 50.0 µM 89.5% | [9]; at 100.0 µM 97% | [10]; at 33.0 µM 86% | [10]; at 100.0 µM 97% | [11]; [17] 98% | [11]; at 50.0 µM 88.8% | [12]; at 100.0 µM 96% | [13]; at 50.0 µM 84.5% | [14]; at 33.0 µM 95% | [14]; [17] 96% | [14]; at 50.0 µM 86.8% | [14]; at 100.0 µM 96% | [15]; at 11.0 µM 93% | [15]; at 33.0 µM 98% | [15]; at 100.0 µM 98% | [1]; at 33.0 µM 95% | [1]; at 100.0 µM 97% | [2]; at 33.0 µM 96% | [2]; at 100.0 µM 96% | [3]; [16] 72% | [3]; [17] 98% | [3]; at 50.0 µM 85.7% | [4]; at 33.0 µM 90% | [4]; at 100.0 µM 97%
inactive: [5]; at 1.2 µM -14% | [5]; at 3.7 µM 18% | [5]; at 11.0 µM 53% | [6]; at 1.2 µM -10% | [6]; at 3.7 µM -15% | [6]; at 11.0 µM 21% | [7]; at 1.2 µM -12% | [7]; at 3.7 µM 35% | [7]; at 11.0 µM 4% | [8]; at 1.2 µM 0% | [8]; at 3.7 µM -8% | [8]; [16] 41% | [8]; at 11.0 µM 34% | [9]; at 1.2 µM -10% | [9]; at 3.7 µM 13% | [9]; [16] 60% | [9]; at 11.0 µM 28% | [10]; at 1.2 µM -8% | [10]; at 3.7 µM 9% | [10]; at 11.0 µM 31% | [11]; [16] 46% | [12]; at 1.2 µM -31% | [12]; at 3.7 µM 4% | [12]; at 11.0 µM 28% | [12]; at 33.0 µM 51% | [13]; [16] 25% | [13]; [17] 66% | [14]; at 1.2 µM -33% | [14]; at 3.7 µM -11% | [14]; [16] 12% | [14]; at 11.0 µM 22% | [15]; at 1.2 µM 29% | [15]; at 3.7 µM 55% | [1]; at 1.2 µM -8% | [1]; at 3.7 µM 14% | [1]; at 11.0 µM 67% | [2]; at 1.2 µM -13% | [2]; at 3.7 µM 27% | [2]; at 11.0 µM 66% | [4]; at 1.2 µM 1% | [4]; at 3.7 µM 26% | [4]; at 11.0 µM 61%
